For 16 compounds, Potency, activity change, positive = activation and activity change, negative = inhibition results are on record in PubChem BioAssay (NCATS).

The nature of assay [1]: qHTS for Inhibitors of Plasmodium falciparum (DD2) proliferation (AID 504314). Further: potency means the concentration at half of the fitted maximal effect. The procedure, abridged: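 SYBR Green growth assay: 72 h compound exposure of infected red cells (2.5% hematocrit, 0.3% parasitemia), then lysis and overnight dye staining, fluorescence 485/535 nm. Values scaled between DMSO and 0.29 uM artemisinin controls.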
For orientation: qHTS replaces the single test concentration by a dilution series.

A short description of assay [2]: qHTS for Inhibitors of Plasmodium falciparum (GB4) proliferation (AID 504315). Further: nearly all actives have a fitted effect of over 50% in size. Further: potency means the concentration at half of the fitted maximal effect.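 On activity change, negative = inhibition: 0% = DMSO vehicle and -100% = 0.29 µM artemisinin control.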 The method in brief: (§1)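 Parasite growth measured as SYBR Green DNA fluorescence (ex 485, em 535 nm) after overnight lysis following 72 h culture at 37 °C, 0.3% parasitemia, 2.5% hematocrit. Values normalized against DMSO and 0.29 uM artemisinin controls, with plate-stack correction.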
The nature of assay [3]: qHTS for Inhibitors of Plasmodium falciparum (7G8) proliferation (AID 504316). Further: nearly all actives have a fitted effect of over 65% in size. Further: potency means the concentration at half of the fitted maximal effect.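 On activity change, negative = inhibition: series mostly up to about 6.7 µM; 0% = DMSO vehicle and -100% = 0.29 µM artemisinin full kill.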 The method in brief:
as §1

Assay [4] in a line: qHTS for Inhibitors of Plasmodium falciparum (HB3) proliferation (AID 504318). Further: nearly all actives have a fitted effect of over 60% in size. Further: potency means the concentration at half of the fitted maximal effect.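 On activity change, negative = inhibition: 0% = DMSO vehicle and -100% = artemisinin control.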 The procedure, abridged: as §1
Assay [5] in a line: qHTS for Inhibitors of Plasmodium falciparum (CP250) proliferation (AID 504320). Further: potency means the concentration at half of the fitted maximal effect.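 On activity change, negative = inhibition: plate controls were DMSO vehicle for no effect and 0.29 µM artemisinin control for full effect.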 The method in brief: as §1
For assay [6], the target named is Atrial natriuretic peptide receptor 1 (Homo sapiens) (UniProt P16066). Briefly: Natriuretic polypeptide receptor (hNpr1) antagonism - Pilot CMLD screen (AID 1347052; calls by dose curve;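 further: HEK293 cells with hNpr1 stimulated by hNppA peptide at 0.1 nM; cGMP level read as GloSensor luciferase luminescence after agonist stimulation; series mostly up to about 9.2 µM; on the % scale 0 is the no-effect control and ±100 the full control effect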).
Assay [7] deals with Cytochrome P450 2C9 (Homo sapiens) (UniProt P11712). Briefly: qHTS Assay for Inhibitors and Substrates of Cytochrome P450 2C9 (AID 883). Further: potency means the concentration at half of the fitted maximal effect; nearly all actives have a fitted effect of over 60% in size. The procedure, abridged:
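Human CYP2C9 (10nM) hydroxylated Luciferin-H (100uM, at its KM) to luciferin in 25mM KPO4. Compound was preincubated 10 min at 37C, then NADPH regeneration started a 60 min reaction at 37C. Luminescence was read after detection reagent, normalized to 57uM sulphaphenazole.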

Assay [8] addresses Cytochrome P450 3A4 (Homo sapiens) (UniProt P08684). The assay is described as follows: qHTS Assay for Inhibitors and Substrates of Cytochrome P450 3A4 (AID 884). Further: potency means the concentration at half of the fitted maximal effect; nearly all actives have a fitted effect of over 50% in size. The procedure, abridged:
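Luminescent readout of luciferin produced by CYP3A4 (20 nM) dealkylation of Luciferin-PPXE, 25 uM (its KM). NADPH-driven reaction ran 60 min at RT after 10 min compound preincubation; data scaled to 57 uM ketoconazole as 100% inhibition.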

Assay [9] shares this target. The assay is described as follows: qHTS Assay for Activators of Cytochrome P450 3A4 (AID 885). Further: nearly all actives have a fitted effect of over 65% in size. The procedure, abridged:
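Luminescent readout of luciferin formed from 25 uM Luciferin-PPXE (KM level) by 20 nM CYP3A4 in 200 mM KPO4, with 60 min NADPH-driven reaction at room temperature after 10 min compound exposure. Ketoconazole (57 uM) defined 100% inhibition.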

For assay [10], the target named is Cytochrome P450 2D6 (Homo sapiens) (UniProt P10635). The assay is described as follows: qHTS Assay for Inhibitors and Substrates of Cytochrome P450 2D6 (AID 891).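 Further: luciferin methyl ether substrate demethylated by CYP2D6 with NADPH regeneration; on the % scale 0 is the no-effect control and ±100 the full control effect; nearly all actives have a fitted effect of over 60% in size.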 The method in brief:
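Luminescent read-out of luciferin formed by 5 nM human CYP2D6 demethylating 30 uM Luciferin-ME EGE (Km level) over 60 min at room temperature after NADPH regeneration addition. Data normalized to full inhibition by 1.43 uM quinidine.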

The target of assay [11] is Cytochrome P450 2C19 (Homo sapiens) (UniProt P33261). Briefly: qHTS Assay for Inhibitors and Substrates of Cytochrome P450 2C19 (AID 899). Further: potency means the concentration at half of the fitted maximal effect; nearly all actives have a fitted effect of over 60% in size. The procedure, abridged: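 Human CYP2C19 (5nM) with Luciferin-H EGE at 10uM (its KM) in 50mM KPO4 was preincubated with compound for 10 min at 37C. NADPH regeneration started a 60 min 37C reaction. Luciferin was read by luminescence, normalized to 57uM ketoconazole.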

Unmarked numbers belong to inactive results. Records with an inconclusive call do not appear. Active and inactive are the calls of the source. Unless noted, the call rests on the fitted dose curve; in most records, active means well fitted curve in the direction sought with a large enough effect; inconclusive means small, poorly fitted or top-dose-only effect, or another doubt; inactive means no such curve, though single readings can be large; an effect the other way counts as inactive or inconclusive.

Chain of Atrial natriuretic peptide receptor 1 (Homo sapiens) (P16066 whole entry, looked up): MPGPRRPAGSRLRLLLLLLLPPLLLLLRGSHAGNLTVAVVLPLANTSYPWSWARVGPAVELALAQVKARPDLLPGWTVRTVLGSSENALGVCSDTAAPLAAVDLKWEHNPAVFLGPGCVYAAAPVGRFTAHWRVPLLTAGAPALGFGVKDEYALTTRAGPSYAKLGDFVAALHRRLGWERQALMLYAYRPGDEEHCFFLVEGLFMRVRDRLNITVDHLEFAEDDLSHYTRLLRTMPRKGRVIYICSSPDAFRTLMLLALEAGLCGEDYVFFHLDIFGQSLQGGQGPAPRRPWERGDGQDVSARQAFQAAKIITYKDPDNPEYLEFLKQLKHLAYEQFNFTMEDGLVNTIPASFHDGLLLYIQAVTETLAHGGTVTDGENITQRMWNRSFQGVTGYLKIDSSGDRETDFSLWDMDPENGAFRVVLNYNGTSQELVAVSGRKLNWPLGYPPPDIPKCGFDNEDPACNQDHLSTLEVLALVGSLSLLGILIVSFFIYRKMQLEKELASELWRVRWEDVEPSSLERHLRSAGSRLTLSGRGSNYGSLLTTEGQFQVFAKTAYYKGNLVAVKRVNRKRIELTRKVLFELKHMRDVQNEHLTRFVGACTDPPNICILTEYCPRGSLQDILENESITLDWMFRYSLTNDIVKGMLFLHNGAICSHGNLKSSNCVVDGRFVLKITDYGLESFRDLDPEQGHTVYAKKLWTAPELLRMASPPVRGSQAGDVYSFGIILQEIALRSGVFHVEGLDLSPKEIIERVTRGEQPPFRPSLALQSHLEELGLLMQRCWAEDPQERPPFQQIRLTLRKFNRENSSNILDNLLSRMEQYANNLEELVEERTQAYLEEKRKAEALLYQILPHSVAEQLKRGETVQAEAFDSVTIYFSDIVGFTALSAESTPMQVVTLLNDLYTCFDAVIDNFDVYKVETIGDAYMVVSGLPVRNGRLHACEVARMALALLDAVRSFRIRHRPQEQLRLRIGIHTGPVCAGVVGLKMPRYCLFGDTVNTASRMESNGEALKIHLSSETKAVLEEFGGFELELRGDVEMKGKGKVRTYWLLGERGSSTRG
Chain of Cytochrome P450 3A4 (Homo sapiens) (P08684 whole entry, looked up): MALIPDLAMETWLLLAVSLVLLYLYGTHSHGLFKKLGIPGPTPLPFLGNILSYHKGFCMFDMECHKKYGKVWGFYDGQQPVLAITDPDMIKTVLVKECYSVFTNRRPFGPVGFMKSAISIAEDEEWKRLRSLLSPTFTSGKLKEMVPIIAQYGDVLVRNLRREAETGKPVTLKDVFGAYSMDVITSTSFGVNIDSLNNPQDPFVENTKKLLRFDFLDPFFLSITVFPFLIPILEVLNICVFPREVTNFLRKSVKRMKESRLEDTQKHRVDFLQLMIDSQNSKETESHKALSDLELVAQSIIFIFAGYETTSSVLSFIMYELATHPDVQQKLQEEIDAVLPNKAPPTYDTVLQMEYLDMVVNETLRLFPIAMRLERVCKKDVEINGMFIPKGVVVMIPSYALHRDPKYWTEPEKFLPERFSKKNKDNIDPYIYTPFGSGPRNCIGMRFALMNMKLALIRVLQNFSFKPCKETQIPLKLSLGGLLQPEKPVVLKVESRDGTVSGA
Chain of Cytochrome P450 2C19 (Homo sapiens) (P33261 whole entry, looked up): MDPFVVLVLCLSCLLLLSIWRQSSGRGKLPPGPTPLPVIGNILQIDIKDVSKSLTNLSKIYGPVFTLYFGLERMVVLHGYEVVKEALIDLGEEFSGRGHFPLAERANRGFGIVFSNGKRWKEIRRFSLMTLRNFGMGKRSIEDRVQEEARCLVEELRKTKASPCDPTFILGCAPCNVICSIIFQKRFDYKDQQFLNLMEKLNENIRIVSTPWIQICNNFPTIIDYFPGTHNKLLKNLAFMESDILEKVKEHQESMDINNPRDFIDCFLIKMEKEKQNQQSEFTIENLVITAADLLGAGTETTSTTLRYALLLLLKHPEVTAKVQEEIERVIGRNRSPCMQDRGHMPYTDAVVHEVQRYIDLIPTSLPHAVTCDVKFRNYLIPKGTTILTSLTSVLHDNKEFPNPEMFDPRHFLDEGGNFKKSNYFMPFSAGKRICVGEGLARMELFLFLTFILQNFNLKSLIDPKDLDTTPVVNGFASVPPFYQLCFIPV
Chain of Cytochrome P450 2D6 (Homo sapiens) (P10635 whole entry, looked up): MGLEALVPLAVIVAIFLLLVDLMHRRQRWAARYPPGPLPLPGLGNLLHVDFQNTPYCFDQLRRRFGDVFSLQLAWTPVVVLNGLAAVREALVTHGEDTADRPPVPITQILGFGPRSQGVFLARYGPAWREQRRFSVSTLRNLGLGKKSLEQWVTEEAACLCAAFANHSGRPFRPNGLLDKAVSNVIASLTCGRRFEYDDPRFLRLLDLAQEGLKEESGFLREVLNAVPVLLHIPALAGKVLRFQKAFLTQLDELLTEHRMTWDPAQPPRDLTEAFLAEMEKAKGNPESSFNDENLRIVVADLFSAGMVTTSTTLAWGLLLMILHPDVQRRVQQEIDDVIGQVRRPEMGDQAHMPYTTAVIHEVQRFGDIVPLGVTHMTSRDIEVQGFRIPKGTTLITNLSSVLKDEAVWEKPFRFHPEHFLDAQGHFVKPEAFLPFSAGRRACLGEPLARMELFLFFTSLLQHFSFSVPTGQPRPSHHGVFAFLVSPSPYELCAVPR
Chain of Cytochrome P450 2C9 (Homo sapiens) (P11712 whole entry, looked up): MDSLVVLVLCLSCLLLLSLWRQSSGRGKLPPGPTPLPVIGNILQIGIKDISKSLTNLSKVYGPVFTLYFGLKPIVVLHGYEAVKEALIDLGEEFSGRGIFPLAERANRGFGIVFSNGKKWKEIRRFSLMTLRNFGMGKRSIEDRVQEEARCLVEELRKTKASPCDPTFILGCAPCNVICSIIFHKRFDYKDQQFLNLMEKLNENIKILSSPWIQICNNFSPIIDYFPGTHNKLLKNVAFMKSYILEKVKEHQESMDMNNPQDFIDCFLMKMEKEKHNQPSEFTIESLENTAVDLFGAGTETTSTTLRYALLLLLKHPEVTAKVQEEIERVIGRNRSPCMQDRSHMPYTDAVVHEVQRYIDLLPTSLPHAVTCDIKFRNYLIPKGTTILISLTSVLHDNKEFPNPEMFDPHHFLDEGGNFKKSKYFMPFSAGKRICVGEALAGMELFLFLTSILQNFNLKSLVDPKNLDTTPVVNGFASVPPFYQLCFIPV

On to `COC(=O)CC=C[C@@H](C)[C@@H](C=NOC[C@@H](O)COCc1ccco1)OC`, for which the Potency result in [1], in assay [2], in assay [3], in assay [4], in assay [5] and in [6] was “inactive” in each case.
On to `Cc1cc(C)c2c(c1)CO[C@H]([C@H](O)CO)[C@H]2C=Cc1ccccc1`, for which the Potency entry in [1], in assay [2], in assay [3], in assay [4], in assay [5] and in assay [6] was “inactive” throughout.
Take `COC(=O)C1=C[C@@H]([C@@H](C)[C@H](OC)c2ccccc2Br)[C@@H]2OCC[C@H]12`: the Potency entry in [1], in [2], in assay [3], in assay [4], in assay [5] and in [6] was “inactive” in each case.
In the case of `CCOC(=O)CN1C(=O)N(CC)C(C)=C(C(=O)OC)C1c1ccccc1` (stereo unspecified), the Potency result in [1], in [2], in [3], in assay [4], in assay [5] and in [6] was “inactive” in each case.
As for `O=C(C=Cc1ccc2c(c1)OCO2)c1ccc(F)cc1`, the Potency result in assay [1], in assay [2], in assay [3], in assay [4], in [5] and in [6] was “inactive” in each case.
`CC(C)=NOCc1ccc(-c2cn([C@@H]3COC[C@@H]3O)nn2)cc1`: the Potency result in [1], in [2], in assay [3], in assay [4], in assay [5] and in [6] was “inactive” throughout.
Take `COC(=O)NC(C(=O)OC)(C(=O)OC)c1ccccc1`: the Potency result in assay [1], in assay [2], in assay [3], in [4], in assay [5] and in assay [6] was “inactive” in each case.
Turning to `CSc1nnc2c(n1)C[C@H](c1ccccc1)[C@@H](C)[C@@H](C(=O)N1CCCC1)C2`, the Potency result in [1], in [2], in [3], in assay [4], in assay [5] and in [6] was “inactive” each time.
As for `C=CCOC(=O)[C@H](O)[C@@H](O)C(=O)OCC=C`, the Potency result in assay [1], in assay [2], in assay [3], in [4], in assay [5] and in [6] was “inactive” throughout.
As for `CCCCc1nc2c(c3c1C[C@H](C)OC3)CN(C(=O)Cc1cccs1)CC2`, the Potency result in [1], in [2], in assay [3], in assay [4], in [5] and in assay [6] was “inactive” in each case.
On to `O=C1CCC=C1C(O)CCc1ccccc1` (stereo unspecified), for which the Potency result in assay [1], in assay [2], in assay [3], in [4], in assay [5] and in assay [6] was “inactive” in each case.
As to `COC(=O)CC=C1c2ccc(OC)cc2[C@@H](OC)[C@@H]1C`, the Potency result in assay [1], in assay [2], in assay [3], in [4], in assay [5] and in assay [6] was “inactive” each time.
`COC(=O)C1=C(C)N(CCC(C)O[Si](C)(C)C(C)(C)C)C(=O)N(C(C)=O)C1c1ccccc1` (stereo unspecified): the Potency result in [1], in assay [2], in [3], in [4], in [5] and in [6] was “inactive” throughout.
`C=COCCN1C=C(C(=O)OCC)C(c2ccccc2)NC1=O` (stereo unspecified): the Potency result in [1], in [2], in [3], in assay [4], in [5] and in assay [6] was “inactive” throughout.
With `Cc1cc2c(c(=O)n1Cc1ccccc1)[C@H]1O[C@](CCCCN3C(=O)c4ccccc4C3=O)(Cc3c1ccc1ccccc31)O2`, the Potency is 1690 nM (active) in [1]; 1510 nM (active) in assay [2]; 1510 nM (active) in assay [3]; 1510 nM (active) in [4]; 1690 nM (active) in [5]. Further, in [6], the Potency result was “inactive”.
Take `N#CCCN(CC#Cc1ccccc1)OCc1ccccc1`: the results for the Potency in assay [7], in [8] and in assay [11] were 3160 nM (active), 199 nM (active) and 316 nM (active), respectively. Also, the activity change, positive = activation in assay [9] was -80.9% [at 11.4 µM]. In addition, in assay [10], the activity change, negative = inhibition is -16.6% [at 11.4 µM]. In addition, the Potency result in [1], in [2], in [3], in [4], in [5] and in assay [6] was “inactive” in each case.
